Values without a mark were called inactive. Records with an inconclusive call do not appear. Calls of active or inactive are those of the source. Unless noted, the call rests on the fitted dose curve; in most records, active means well fitted curve in the direction sought with a large enough effect; inconclusive means small, poorly fitted or top-dose-only effect, or another doubt; inactive means no such curve, though single readings can be large; an effect the other way counts as inactive or inconclusive.

Experiment [1] is described as follows: Cell Viability - BJ (AID 421; calls by dose curve;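 further: potency means the concentration at half of the fitted maximal effect; cells exposed to compound for 40 hours at 37 °C before readout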). Conditions: BJ fibroblast viability, qHTS. A digest of the protocol:
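Quantitative HTS: ATP depletion in BJ cells after 40 hr compound exposure in complete culture medium, detected with CellTiter-Glo; AC50 from standard Hill fits.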

A short description of experiment [2]: Cell Viability - Jurkat (AID 426;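 active means dose-dependent loss of cell ATP signal giving a full or clear fitted curve, ranked by lower potency value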;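 further: potency means the concentration at half of the fitted maximal effect; cells exposed to compound for 40 hours at 37 °C before ATP read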). Conditions: qHTS. In outline: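 Luminescent ATP read-out (CellTiter-Glo, 20 min at room temperature) after 40 hr compound exposure at 37 °C of Jurkat E6-1 cells, 5000/well. Decreased ATP taken as cytotoxicity; AC50 from standard Hill equation.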
(In qHTS, concentration-response curves come from the screen itself.)

The nature of experiment [3]: Cell Viability - MRC5 (AID 434; calls by dose curve;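 further: potency means the concentration at half of the fitted maximal effect; potency reflects cytotoxicity seen as loss of intracellular ATP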). Conditions: MRC5 lung fibroblast viability, qHTS. A digest of the protocol:
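ATP luminescence read-out (CellTiter-Glo, 20 min RT) after 40 hr, 37 °C compound exposure of 1500 MRC5 cells/well. Data normalized to DMSO (basal) and 100 uM tamoxifen (100% inhibition); AC50 from standard Hill equation.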

Experiment [4] in a line: Cell Viability - SK-N-SH (AID 435; calls by dose curve; further: potency means the concentration at half of the fitted maximal effect). Conditions: SK-N-SH neuroblastoma cell viability qHTS. A digest of the protocol: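 SK-N-SH human neuroblastoma cells (1500/well) were exposed to compounds in complete medium for 40 h at 37 °C, and intracellular ATP was then measured by CellTiter-Glo luminescence. AC50 was taken from Hill fits, normalized to DMSO and 100 uM tamoxifen.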

Experiment [5] is described as follows: Cell Viability - N2a (AID 540).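 Further: plate controls were DMSO alone for no effect and tamoxifen control for full effect; nearly all actives have a fitted effect of over 45% in size.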 Conditions: N2a mouse neuroblastoma cell viability; activity change, negative = cytotoxicity: at 92.2 µM (top of the series). In outline:
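N2a mouse neuroblastoma, 1500 cells/well, 5 hr settle; compound 40 hr, 37 °C; CellTiter-Glo 20 min RT; luminescence; Hill-fit AC50.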

A short description of experiment [6]: Cell Viability - NIH 3T3 (AID 541). Further: nearly all actives have a fitted effect of over 25% in size. Further: potency means the concentration at half of the fitted maximal effect.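 On activity change, negative = cytotoxicity: plate controls were DMSO alone for no effect and tamoxifen positive control for full effect.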 Conditions: NIH 3T3 cell viability, qHTS; activity change, negative = cytotoxicity: at 92.2 µM (top of the series). A digest of the protocol:
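qHTS format; 40 hr compound exposure, 37 °C; CellTiter-Glo luminescence (cellular ATP) read-out after 20 min at RT. Decrease in ATP = cytotoxicity; AC50 from standard Hill fit.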

The nature of experiment [7]: Cell Viability - H-4-II-E (AID 543). Further: nearly all actives have a fitted effect of over 35% in size. Further: potency means the concentration at half of the fitted maximal effect. Conditions: H-4-II-E rat hepatoma viability; series mostly up to 92.2 µM. In outline: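 qHTS, rat hepatoma H-4-II-E, 1500 cells/well; 40 hr compound exposure, 37 °C; CellTiter-Glo ATP luminescence after 20 min RT; AC50 by standard Hill fit.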
A short description of experiment [8]: Cell Viability - SH-SY5Y (AID 544). Further: nearly all actives have a fitted effect of over 55% in size. Further: potency means the concentration at half of the fitted maximal effect.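 On viability change, negative = cytotoxic: 0% = DMSO alone and -100% = 100 µM tamoxifen.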 Conditions: SH-SY5Y neuroblastoma cell viability; viability change, negative = cytotoxic: at 92.2 µM (top of the series). In outline:
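SH-SY5Y, 1500 cells/well, 5 hr pre-incubation 37 °C; cpd 40 hr 37 °C; CellTiter-Glo 20 min RT; luminescence (ATP) read. qHTS concentration-response, Hill fit → AC50. Tamoxifen, doxorubicin as positive controls.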

Experiment [9] in a line: Cell Viability - Renal Proximal Tubule (AID 545). Further: nearly all actives have a fitted effect of over 40% in size. Further: potency means the concentration at half of the fitted maximal effect.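 On activity change, negative = cytotoxicity: 0% = DMSO only and -100% = 100 µM tamoxifen.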 Conditions: renal proximal tubule cells viability, primary cells of rat origin; activity change, negative = cytotoxicity: at 91.7 µM (top of the series). A digest of the protocol:
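Primary rat renal proximal tubule cells (1000/well) were treated with compounds for 40 hr at 37 °C in complete medium. Intracellular ATP was measured by CellTiter-Glo luminescence, and AC50 values came from Hill-equation fits of concentration-response data.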

Experiment [10] can be described thus: Cellular Toxicity (caspase-3) HepG2 (AID 654).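 Further: cells exposed to compound for 16 hours before reading; 0% = DMSO alone and 100% = caspase signal from 100 µM tamoxifen.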 Conditions: HepG2 caspase-3 activation, luminescence; series mostly up to 92.2 µM. A digest of the protocol:
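Luminescent Caspase-Glo 3/7 readout after 16 hr compound exposure of human hepatocellular carcinoma HepG2 cells at 37 °C; qHTS concentration-response, normalized DMSO = 0%, 100 uM tamoxifen = 100%; AC50 by standard Hill equation.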

Experiment [11] is described as follows: Cellular Toxicity (caspase-3) N2a (AID 665).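 Further: compound exposure lasted 16 h at 37 °C before readout.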 Conditions: N2a cells, luminescence; Potency: caspase-3 activation; series mostly up to 92.2 µM. In outline:
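Luminescent Caspase-Glo 3/7 readout in N2a mouse neuroblastoma cells after 16 h compound exposure at 37 °C. Signal scaled to DMSO (basal) and 10 uM staurosporine (100%). Concentration-response fitted with Hill equation for AC50.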

A short description of experiment [12]: Cellular Toxicity (caspase-3) NIH 3T3 (AID 666).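 Further: 0% = DMSO basal and 100% = 100 µM tamoxifen stimulation.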 Conditions: NIH 3T3 caspase-3 activation, apoptosis/toxicity; series mostly up to 92.2 µM. In outline: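 NIH 3T3, 1000 cells/well, 5 hr settle then 16 hr compound at 37°C; Caspase-Glo 3/7, 20 min RT, luminescence. DMSO = basal, 100 uM tamoxifen = 100%. Hill-equation AC50, qHTS.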
Experiment [13] can be described thus: Cellular Toxicity (caspase-3) Renal Proximal Tubule (AID 667).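 Further: cells exposed to compound for 16 hours at 37 °C before detection; 0% = DMSO basal and 100% = 10 µM staurosporine.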 Conditions: renal proximal tubule cells, primary cells freshly taken from rat, solvent-only wells 0%, staurosporine 100%; series mostly up to 91.7 µM. A digest of the protocol:
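Primary rat proximal tubule cells, 1000/well, 5 h plating at 37 °C, then compound 16 h at 37 °C. Caspase-Glo 3/7 reagent, 1 h RT, luminescence. Normalized to DMSO (basal) and 10 uM staurosporine (100%); Hill-fit AC50.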

Experiment [14] is described as follows: qHTS assay for small molecule disruptors of the mitochondrial membrane potential - 1 hr assay (AID 651754; calls by dose curve; further: nearly all actives have a fitted effect of over 35% in size; further: potency means the concentration at half of the fitted maximal effect). Conditions: series mostly up to 92.2 µM. A digest of the protocol:
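Read-out: dye fluorescence at 490 nm ex/535 nm em (monomers) and 540 nm ex/590 nm em (aggregates) in HepG2 cells. Compound exposure 1 hr at 37C, followed by 30 min dye loading.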

For experiment [15], the target named is Peroxisome proliferator-activated receptor alpha (Homo sapiens) (UniProt Q07869). The experiment can be described thus: qHTS assay for small molecule agonists of the peroxisome proliferator-activated receptor alpha (PPARalpha) signaling pathway (AID 651778). Further: % of control where 0% means no effect. Conditions: PathHunter PPARalpha complementation, chemiluminescence, 6 h; max response: hits give high values. A digest of the protocol: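 Enzyme-fragment complementation assay in which ligand-bound PPARalpha translocates and forms an active enzyme that generates chemiluminescence. Cells were plated overnight, exposed to compound for 6 hr at 37 C, and then given detection reagent for 60 min at room temperature.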

A short description of experiment [16]: qHTS assay for small molecule agonists of the antioxidant response element (ARE) signaling pathway measured by Nrf2-dependant transcriptional activity - cell viability counter screen (AID 720653; active means well fitted curve in the direction sought with a large enough effect in the repeat runs; an effect the other way counts as inactive or inconclusive; further: on the % scale 0 is the no-effect control and ±100 the full control effect). Conditions: ARE-bla HepG2 viability, CellTiter-Glo ATP luminescence, 16 h; max response: hits give low values. In outline: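 ARE-bla HepG2 cells treated with compounds for 16 h at 37C; this counter screen measures viability as intracellular ATP by CellTiter-Glo luminescence after 30 min at room temperature.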

Experiment [17] can be described thus: qHTS assay for cell viability of the p53RE-bla HCT-116 cell line (AID 743292). Further: on the % scale 0 is the no-effect control and ±100 the full control effect; nearly all actives have a fitted effect of over 55% in size. Conditions: p53RE-bla HCT-116 viability, ATP luminescence, 16 h; series mostly up to 95 µM. A digest of the protocol:
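CellSensor p53RE-bla HCT-116 cells (4,000/well) pre-incubated 5 h at 37 C, then exposed to compounds in DMSO for 16 h at 37 C. Viability read as ATP content by CellTiter-Glo luminescence after 30 min at room temperature.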

Experiment [18] is described as follows: NFAT Signaling Pathway (AID 444; active means well fitted curve in either direction with a large enough effect, not every such curve was filed as active;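 further: carbachol stimulus at about its EC50 of 1 µM final; on the % scale 0 is the no-effect control and ±100 the full control effect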). Conditions: Jurkat NFAT-bla M1, carbachol, beta-lactamase ratio, 5 h. A digest of the protocol: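 Jurkat cells with NFAT-driven β-lactamase reporter and co-expressed M1 receptor, stimulated with carbachol (final 1 uM, ~EC50), compound titration, 5 h at 37 °C. CCF4 loaded 1 h at RT; 460/530 nm ratio gave %activity and AC50.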

A short description of experiment [19]: Stat Signaling Pathway (AID 446; active means well fitted curve in either direction with a large enough effect, not every such curve was filed as active;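 further: ME-180 cervical cancer cells given 40 pM IL-6 alongside compound; SIE-controlled beta-lactamase reporter measured as 460/530 nm FRET emission ratio; on the % scale 0 is the no-effect control and ±100 the full control effect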). Conditions: ME-180 (cervical carcinoma) SIE beta-lactamase reporter, IL-6 stimulated, 5 h. In outline: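 Overnight-plated ME-180 cells bearing a STAT Inducible Element beta-lactamase reporter; 5 h co-exposure to compound and 40 pM IL-6; values normalized to 300 pM IL-6 and 125 nM JAK inhibitor controls.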

Chain of Peroxisome proliferator-activated receptor alpha (Homo sapiens) (Q07869 whole entry, looked up, the tested form may be a part): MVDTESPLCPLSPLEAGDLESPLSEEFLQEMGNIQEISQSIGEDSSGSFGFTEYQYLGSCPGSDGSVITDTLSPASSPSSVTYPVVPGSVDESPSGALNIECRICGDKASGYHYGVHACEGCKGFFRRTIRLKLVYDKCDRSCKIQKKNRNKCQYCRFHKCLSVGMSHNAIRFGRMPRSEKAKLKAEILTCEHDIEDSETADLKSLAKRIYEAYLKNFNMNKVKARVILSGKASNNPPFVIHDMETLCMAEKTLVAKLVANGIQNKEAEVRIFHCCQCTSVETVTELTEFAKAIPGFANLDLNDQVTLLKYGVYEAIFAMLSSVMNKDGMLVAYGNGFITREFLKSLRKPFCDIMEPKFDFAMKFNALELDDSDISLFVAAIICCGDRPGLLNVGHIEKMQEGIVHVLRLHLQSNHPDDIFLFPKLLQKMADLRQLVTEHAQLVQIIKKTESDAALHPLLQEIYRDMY

For `C=C(C)c1ccccc1`, the Potency in experiment [1], in [2], in [3] and in experiment [4] was more than 92 µM each time. Besides, the Potency entry in experiment [5], in experiment [6], in experiment [7], in [8], in experiment [9] and in experiment [10] was “inactive” in each case. Also, the Potency result in experiment [11], in [12], in [14] and in experiment [17] was “inactive” throughout. In addition, the result in experiment [13] was inactive. The max response in experiment [15] is -0.0788%; in [16] it was -8.93%.
For `COc1cc2c(c(OC)c1OC)-c1ccc(OC)c(=O)cc1[C@H](NC(C)=O)CC2`, the activity change, negative = inhibition is -4.77% in experiment [18] (at 17.2 µM (top of the series)) and 3.11% in [18] (at 38 µM (top of the series)). Besides, the activity, negative = inhibition in experiment [19] (at 17.2 µM (top of the series)) is 4.59%; in experiment [19] (at 38 µM (top of the series)), -18.3%.
For `C=CC(=O)OCCOCCOC(=O)C=C`, the Potency in experiment [1] was 35.8 µM (active); in experiment [2], 7.5 µM (active); in experiment [4], 22.7 µM (active); in [6] it was 3.16 µM (active); in [7], 20 µM (active); in [8], 6.31 µM (active). Also, in experiment [9], the Potency is 20 µM (active). The activity change, negative = cytotoxicity in [5] is -114% (active). The Potency result in [10], in experiment [11], in experiment [12], in experiment [14] and in experiment [17] was “inactive” each time. Moreover, the result in [13] was inactive. The max response was -4.05% in experiment [15] and -8.93% in experiment [16].
Take `O=C1OC(O)C(C(Cl)Cl)=C1Cl` (stereo not given): the Potency in experiment [1] is 41.2 µM (active); in experiment [2] it was 21.3 µM (active); in [4], 30.2 µM (active); in experiment [8], 15.8 µM (active); in experiment [9], 31.6 µM (active). The activity change, negative = cytotoxicity in experiment [5] is -101% (active). Further, the Potency entry in experiment [10], in experiment [12] and in [14] was “inactive” each time. Besides, the compound was classed as inactive in experiment [13]. In addition, the max response in experiment [15] is -7.18%; in experiment [16], -27.5%.
In the case of `Oc1ccc2cc(SSc3ccc4cc(O)ccc4c3)ccc2c1`, the Potency in experiment [1] was 49.1 µM (active); in experiment [2] it was 36.7 µM (active); in experiment [3], 38.3 µM (active); in [4], 42.5 µM (active); in [7], 50.1 µM (active); in experiment [14], 66.8 µM (active). The activity change, negative = cytotoxicity in experiment [5] was -111% (active); in experiment [9], -82.8% (active). The viability change, negative = cytotoxic in experiment [8] is -101% (active). For the same compound, the Potency result in experiment [10], in [11], in experiment [12] and in [17] was “inactive” in each case. In experiment [13], the compound was classed as inactive. Besides, the results for the max response in [15] and in experiment [16] were -7.41% and -8.42%, respectively.

The values are drawn from PubChem BioAssay (NCATS).
